In PubChem BioAssay (EPA / NIEHS):
Calls of active or inactive are those of the source. Rule for the calls: active = hit-call score of the fitted dose curve at least 0.9, where 1 is the maximum; inactive = score below 0.9.

These molecules were tested against Myc proto-oncogene protein (Homo sapiens) (UniProt P01106) (assay: ATG_Myc_CIS: Attagene CIS-FACTORIAL HepG2 Assay for human Myelocytomatosis (Myc) Proto-Oncogene Transcription Factor (AID 2282990)). Settings: HepG2, Attagene cis-reporter transcription factor activity; actives raise or lower the signal.
Method: ATG_CIS is a cell-based, multiplexed-readout assay that uses HepG2, a human liver cell line, with measurements taken at 24 hours after chemical dosing in a 24-well plate.ATG_Myc_CIS is one of 52 assay component(s) measured or calculated from the ATG_CIS assay. It is designed to make measurements of mRNA induction, a form of inducible reporter, as detected with fluorescence intensity signals by Reverse transcription polymerase chain reaction (RT-PCR) and Capillary electrophoresis technology.Data from the assay component ATG_Myc_CIS was analyzed into 1 assay endpoint. This assay endpoint, ATG_Myc_CIS, was analyzed with bidirectional fitting relative to DMSO as the negative control and baseline of activity. Using a type of inducible reporter, measures of mRNA for gain or loss-of-signal activity can be used to understand the reporter gene at the transcription factor-level as they relate to the gene MYC. Furthermore, this assay endpoint can be referred to as a primary readout, because this assay has produced multiple assay endpoints where this one serves a reporter gene function. To generalize the intended target to other relatable targets, this assay endpoint is annotated to the dna binding intended target family, where the subfamily is basic helix-loop-helix leucine zipper.
Human liver HepG2 cells are transiently transfected with multiple reporter transcription units (MRTUs) in 6-well plates using FuGene 6 reagent (Roche; 3 ml FuGene/1 mg DNA). The MRTU constructs are regulated by a cis-regulating element (promoter). […] A major difference between the CIS and TRANS system is that in CIS activities of endogenous TFs are measured, whereas the TRANS assay evaluates changes in activities of exogenous, chimeric NR-Gal4 proteins. […] At the end of 24 hour incubation, total RNA was isolated using TriZol reagent (Invitrogen). The isolated RNA is then reverse-transcribed using oligo(dT) primer and Mo-MLV reverse transcriptase (Invitrogen) with DNAse I (Ambion) treatment for 30 min. The one-tenth of the produced cDNA was amplified by PCR using Taq DNA polymerase (Invitrogen) and two reporter sequence-specific primers. The PCR products were fluorescently labeled by primer extension with 6-arboxyfluorescein (6-FAM) 5'-labeled reporter sequence-specific primer (2 min at 95 C, 20 s at 68 C and 10 min at 72 C) and these products were digested with 5U of HpaI (New England Biolabs) for 2h at 37 C. The fragments were purified using Qiaquick PCR columns (Qiagen), analyzed on an ABI 3130xL genetic analyzer (Applied Biosystems) with peak positions identified by using a set of X-rhodamine (ROX)-labeled MapMarker1000 molecular weight standards (BioVentures). The raw capillary electrophoresis data was processed using Attagraph software (Attagene).

Chain of Myc proto-oncogene protein (Homo sapiens) (P01106 whole entry, looked up): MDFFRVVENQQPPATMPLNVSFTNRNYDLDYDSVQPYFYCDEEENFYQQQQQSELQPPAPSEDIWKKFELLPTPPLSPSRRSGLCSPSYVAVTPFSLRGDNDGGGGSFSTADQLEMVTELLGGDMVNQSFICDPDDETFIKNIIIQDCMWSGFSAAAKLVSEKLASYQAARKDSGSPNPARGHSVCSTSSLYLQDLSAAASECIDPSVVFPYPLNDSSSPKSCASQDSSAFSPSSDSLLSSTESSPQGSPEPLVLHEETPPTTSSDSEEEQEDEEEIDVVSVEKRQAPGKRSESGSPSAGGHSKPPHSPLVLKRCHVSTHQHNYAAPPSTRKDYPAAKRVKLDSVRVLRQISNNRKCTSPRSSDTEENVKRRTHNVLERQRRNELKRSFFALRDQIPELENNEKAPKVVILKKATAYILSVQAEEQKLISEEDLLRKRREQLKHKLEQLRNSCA

SMILES | outcome | AC50
O=C1C=CC(=O)N1c1ccccc1 | inactive | 
CC(C)(C)c1cc(Cc2cc(C(C)(C)C)c(O)c(C(C)(C)C)c2)cc(C(C)(C)C)c1O | inactive | 
O=C(O)C(F)(F)C(F)(F)C(F)(F)C(=O)O | inactive | 
NC(=O)C(F)(F)C(F)(F)C(F)(F)C(F)(F)C(F)(F)C(F)(F)C(F)(F)F | inactive | 
CCOCOCC | inactive | 
CC1=CC2C3C=CC(C3)C2C1C (stereo not given) | inactive | 
CC(C)(C)c1cc(CCC(=O)NCCCCCCNC(=O)CCc2cc(C(C)(C)C)c(O)c(C(C)(C)C)c2)cc(C(C)(C)C)c1O | inactive | 
CC(C)Nc1ccc(NC(C)C)c2c1C(=O)c1ccccc1C2=O | inactive | 
OCC1CCCO1 (stereo not given) | inactive | 
OC(O)C(F)(F)C(F)(F)F | inactive | 
O=C(O)C(F)(F)C(F)(F)C(F)(F)C(F)(F)C(F)(F)C(F)(F)C(F)F | inactive | 
CO[Si](CCCOCC1CO1)(OC)OC (stereo not given) | inactive | 
OCC(F)(F)C(F)(F)C(F)(F)C(F)(F)C(F)(F)C(F)(F)CO | inactive | 
O=C(Cl)C(F)(F)C(F)(F)C(F)(F)C(F)(F)C(F)(F)C(F)(F)C(F)(F)F | inactive | 
NC(=O)C(F)(F)C(F)(F)C(F)(F)C(F)F | inactive | 
FC(F)(F)C(F)(F)C(F)(F)CC1CO1 (stereo not given) | inactive | 
Cc1cccc(C)n1 | inactive | 
C#CC(O)CCC (stereo not given) | inactive | 
CSc1ccc(Cl)cc1 | inactive | 
Cc1ccc(S(=O)(=O)C(I)I)cc1 |  | 8.6 µM (active)

SMILES | outcome | AC50
C=CC(=O)OCCC(F)(F)C(F)(F)C(F)(F)C(F)(F)F | inactive | 
CC(C)CCCC(C)CCO (stereo not given) | inactive | 
OCCCc1cccnc1 | inactive | 
CN(C)C(C)(C)CO | inactive | 
COCCC(=O)OC | inactive | 
CC(C)OC=O | inactive | 
CC1CCCCC1 | inactive | 
CCCCCCCC/C=C\CCCCCCCC(=O)OCC(O)CO (stereo not given) | inactive | 
CCOCN(C(=O)CS(=O)(=O)O)c1c(C)cccc1CC | inactive | 
O=C(O)C(F)(F)OC(F)(F)C(F)(F)OC(F)(F)C(F)(F)OC(F)(F)F | inactive | 
C=C(C)CCCC | inactive | 
CCC(Cc1c(I)cc(I)c(N)c1I)C(=O)O (stereo not given) |  | 148 µM (active)
Cc1cc(C)c(O)c(C(C)(C)C)c1 | inactive | 
CSc1ccc(O)cc1C | inactive | 
CCc1cc(Cc2cc(CC)c(N)c(CC)c2)cc(CC)c1N |  | 57.3 µM (active)
CCCCCCCCCCCCC[N+](C)(C)Cc1ccccc1 | inactive | 
CCN(CC)c1ccc2c(c1)Oc1cc(N(CC)CC)ccc1C21OC(=O)c2ccccc21 | inactive | 
CCc1cccc(C)c1N(C(=O)C(=O)O)C(C)COC (stereo not given) | inactive | 
CCOC(=O)CC(=O)C(F)(F)C(F)(F)F | inactive | 
CCN(CC)c1ccc(N=Nc2ccccc2)cc1 | inactive | 
